Data: PubChem BioAssay AID488866 (Broad Institute, 2010)
Potency and affinity values are given separately. Values without a mark were called inactive.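 Rule for the calls: active = compounds that lower nitrite signal with fitted half-max concentration up to ten times top dose; inconclusive = flat curves showing 30 to 70% inhibition, or poor fits; inactive = the rest.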

Assay: suppression of NO production in INS-1E cells – cell-based, Griess absorbance, dry powder, dose response (AID 488866)
Settings: INS-1E cytokine-induced nitrite, 48 h; series mostly up to 19.5 µM; activity change, negative = inhibition: at the top concentration

| Compound | activity change, negative = inhibition |
| --- | --- |
| Cc1ccc(S(=O)(=O)N(C)C[C@@H]2Oc3c(NC(=O)Nc4ccc(F)cc4)cccc3C(=O)N([C@@H](C)CO)C[C@H]2C)cc1 | -8.14% |
| COc1ccc(S(=O)(=O)N(C)C[C@@H]2Oc3c(NC(=O)Nc4cccc5c4ccn5C)cccc3C(=O)N([C@@H](C)CO)C[C@H]2C)cc1 | -9.95% |
| C[C@@H]1CN([C@@H](C)CO)C(=O)c2cccc(NC(=O)Nc3cccc4ccccc34)c2O[C@H]1CN(C)S(=O)(=O)Cc1ccc(F)cc1 | -0.544% |
| Cc1ccc(S(=O)(=O)N(C)C[C@@H]2Oc3c(NC(=O)Nc4cccc5ccccc45)cccc3C(=O)N([C@@H](C)CO)C[C@H]2C)cc1 | -15.7% [at 21 µM] |
| COc1ccc(S(=O)(=O)N(C)C[C@@H]2Oc3c(NC(=O)Nc4cccc5ccccc45)cccc3C(=O)N([C@@H](C)CO)C[C@H]2C)cc1F | -2.71% |
| COc1ccc(S(=O)(=O)N(C)C[C@@H]2Oc3c(NC(=O)Nc4ccc5occc5c4)cccc3C(=O)N([C@@H](C)CO)C[C@H]2C)cc1 | -5.61% |
| COc1ccccc1S(=O)(=O)N(C)C[C@@H]1Oc2c(NC(=O)Nc3cccc4ccccc34)cccc2C(=O)N([C@@H](C)CO)C[C@H]1C | -10.3% |
| COc1ccc(S(=O)(=O)N(C)C[C@@H]2Oc3c(NC(=O)Nc4ccc5c(c4)OCCO5)cccc3C(=O)N([C@@H](C)CO)C[C@H]2C)cc1 | -9.23% |
| COc1ccc(S(=O)(=O)N(C)C[C@@H]2Oc3c(NC(=O)c4cccc5ccccc45)cccc3C(=O)N([C@@H](C)CO)C[C@H]2C)cc1 | 0.538% |
| COc1cccc(S(=O)(=O)N(C)C[C@@H]2Oc3c(NC(=O)Nc4cccc5ccccc45)cccc3C(=O)N([C@@H](C)CO)C[C@H]2C)c1 | -17.2% |
| COc1ccc(S(=O)(=O)N(C)C[C@@H]2Oc3c(NC(=O)Nc4cccc5ccccc45)cccc3C(=O)N([C@@H](C)CO)C[C@H]2C)cc1 | -14.6% |
| C[C@@H]1CN([C@@H](C)CO)C(=O)c2cccc(NC(=O)Nc3ccc(F)cc3)c2O[C@H]1CN(C)S(=O)(=O)c1ccc(F)cc1 | -5.25% |
| C[C@@H]1CN([C@@H](C)CO)C(=O)c2cccc(NC(=O)Nc3cccc4ccccc34)c2O[C@H]1CN(C)S(=O)(=O)c1ccc2c(c1)OCCO2 | -16.8% |
| C[C@@H]1CN([C@@H](C)CO)C(=O)c2cccc(NC(=O)Nc3ccc(F)cc3)c2O[C@H]1CN(C)S(=O)(=O)c1ccc(Cl)cc1 | -8.14% |
| COc1ccc(S(=O)(=O)N(C)C[C@@H]2Oc3c(NC(=O)Nc4cc(F)cc5c4OCOC5)cccc3C(=O)N([C@@H](C)CO)C[C@H]2C)cc1 | -7.41% |
| C[C@@H]1CN([C@@H](C)CO)C(=O)c2cccc(NC(=O)Nc3cccc4ccccc34)c2O[C@H]1CN(C)S(=O)(=O)c1ccc2c(c1)CCC(=O)N2 | 7.42% |
| COc1ccc(S(=O)(=O)N(C)C[C@@H]2Oc3c(NC(=O)Nc4cccc5c4NSN5)cccc3C(=O)N([C@@H](C)CO)C[C@H]2C)cc1 | -14.6% |
| C[C@@H]1CN([C@@H](C)CO)C(=O)c2cccc(NC(=O)Nc3cccc4ccccc34)c2O[C@H]1CN(C)S(=O)(=O)c1ccccc1F | -12.8% |
| C[C@@H]1CN([C@@H](C)CO)C(=O)c2cccc(NC(=O)Nc3cccc4ccccc34)c2O[C@H]1CN(C)S(=O)(=O)c1ccc(Oc2ccccc2)cc1 | -16.5% |
| COc1ccc(S(=O)(=O)N(C)C[C@@H]2Oc3c(NC(=O)Nc4cc(F)ccc4F)cccc3C(=O)N([C@@H](C)CO)C[C@H]2C)cc1 | -1.63% |
| COc1ccc(S(=O)(=O)N(C)C[C@@H]2Oc3c(NC(=O)Nc4cccc(-c5ncccn5)c4)cccc3C(=O)N([C@@H](C)CO)C[C@H]2C)cc1 | -10.3% |
| C[C@@H]1CN([C@@H](C)CO)C(=O)c2cccc(NC(=O)Nc3cccc4ccccc34)c2O[C@H]1CN(C)S(=O)(=O)c1ccc(F)cc1 | -9.22% |
| COc1ccc(S(=O)(=O)N(C)C[C@@H]2Oc3c(NC(=O)Nc4cccc5c4CC(C)(C)O5)cccc3C(=O)N([C@@H](C)CO)C[C@H]2C)cc1 | -14.3% |
| COc1ccc(S(=O)(=O)N(C)C[C@@H]2Oc3c(NC(=O)Nc4cccc5c4CCCC5)cccc3C(=O)N([C@@H](C)CO)C[C@H]2C)cc1 | -3.44% |
| COc1ccc(S(=O)(=O)N(C)C[C@@H]2Oc3ccc(NC(=O)Nc4cccc5ccccc45)cc3C(=O)N([C@@H](C)CO)C[C@H]2C)cc1 | 5.61% [at 21 µM] |
| Cc1ccc(S(=O)(=O)N(C)C[C@@H]2Oc3c(NC(=O)Nc4ccc(F)cc4)cccc3C(=O)N([C@H](C)CO)C[C@H]2C)cc1 | -12.1% |
